PubChem BioAssay (NCATS)
Results filed as inconclusive are left out. Where a call stands in place of a potency, no number is given. The source made the active and inactive calls. Unless noted, calls come from the whole dose curve; as a rule, active = well fitted curve in the direction sought with a large enough effect; inconclusive = small, poorly fitted or top-dose-only effect, or another doubt; inactive = no such curve, though single readings can be large; an effect the other way counts as inactive or inconclusive.

Experiments:
[1] = target: Bile acid receptor (Homo sapiens) (UniProt Q96RI1); assay: qHTS assay for small molecule antagonists of farnesoid X receptor signaling (AID 588526; calls by dose curve)
Chain of Bile acid receptor (Homo sapiens) (Q96RI1 whole entry, looked up): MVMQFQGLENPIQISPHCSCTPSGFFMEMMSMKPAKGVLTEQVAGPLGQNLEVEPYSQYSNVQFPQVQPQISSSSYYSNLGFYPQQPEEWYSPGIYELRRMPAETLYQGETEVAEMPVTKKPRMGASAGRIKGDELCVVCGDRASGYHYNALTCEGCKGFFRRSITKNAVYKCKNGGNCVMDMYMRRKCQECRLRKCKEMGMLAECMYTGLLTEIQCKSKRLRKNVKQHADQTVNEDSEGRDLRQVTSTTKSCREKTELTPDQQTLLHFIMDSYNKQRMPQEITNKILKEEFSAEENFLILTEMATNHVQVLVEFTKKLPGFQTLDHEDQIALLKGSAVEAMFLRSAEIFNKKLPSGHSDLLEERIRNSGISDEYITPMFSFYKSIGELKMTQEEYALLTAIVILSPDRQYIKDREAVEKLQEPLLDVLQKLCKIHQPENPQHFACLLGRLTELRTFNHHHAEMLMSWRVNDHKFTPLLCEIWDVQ
How it was run: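 Beta-lactamase reporter antagonist mode: HEK293T FXR-UAS-bla cells, titrated compound, CDCA stimulation, 16 h 37 C, CCF4 dye 2 h RT. Data normalized to CDCA 50 uM and DMSO; Hill-fit IC50.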

[2] = target: Bile acid receptor (Homo sapiens) (UniProt Q96RI1); assay: qHTS assay for small molecule agonists of farnesoid X receptor signaling (AID 588527; calls by dose curve; note: series mostly up to about 77 µM); settings: HEK293T FXR-UAS-bla, beta-lactamase ratio, 16 h; activation: stronger effect = higher value
How it was run: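 Quantitative HTS used FXR-UAS-bla HEK293T cells with 16 h compound incubation at 37 C. EC50 values came from concentration-response curves normalized to chenodeoxycholic acid.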

[3] = qHTS assay for small molecule antagonists of peroxisome proliferator-activated receptor delta signaling (AID 588535); settings: HEK293T PPARd-UAS-bla, beta-lactamase FRET ratio, 18 h; 460 nm channel;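 note: cells co-treated with a PPAR-delta agonist as stimulator during compound exposure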
How it was run: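 Cell-based beta-lactamase assay in antagonist mode: 4000 HEK293T PPAR-delta-UAS-bla cells per well, 5 hr preincubation then 18 hr compound incubation at 37 C. IC50 obtained by Hill equation fitting.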

[4] = target: Peroxisome proliferator-activated receptor gamma (Homo sapiens) (UniProt P37231); assay: qHTS assay for small molecule agonists of peroxisome proliferator-activated receptor gamma signaling (AID 588536; active = well fitted curve in the direction sought with a large enough effect in the signal ratio, with a control signal flat, not every such curve was filed as active; the % refers to the signal ratio)
Chain of Peroxisome proliferator-activated receptor gamma (Homo sapiens) (P37231 whole entry, looked up): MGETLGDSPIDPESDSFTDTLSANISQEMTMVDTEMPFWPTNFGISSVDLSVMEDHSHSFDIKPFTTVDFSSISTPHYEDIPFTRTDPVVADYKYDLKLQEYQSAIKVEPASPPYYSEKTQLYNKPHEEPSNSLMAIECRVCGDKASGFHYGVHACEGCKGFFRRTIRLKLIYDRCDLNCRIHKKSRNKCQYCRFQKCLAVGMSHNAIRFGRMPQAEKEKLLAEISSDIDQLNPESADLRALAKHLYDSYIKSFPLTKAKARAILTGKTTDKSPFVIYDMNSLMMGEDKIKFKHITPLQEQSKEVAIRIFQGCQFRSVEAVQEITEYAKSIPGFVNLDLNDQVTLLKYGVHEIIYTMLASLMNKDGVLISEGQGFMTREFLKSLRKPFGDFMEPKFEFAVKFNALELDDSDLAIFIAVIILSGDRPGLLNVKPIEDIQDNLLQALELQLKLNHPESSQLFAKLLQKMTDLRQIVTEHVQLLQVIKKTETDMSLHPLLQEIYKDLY
How it was run: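 HEK293 UAS-bla reporter line, 1% charcoal/dextran FBS; titration, 16 h, 37 C; CCF4 loading 2 h RT; fluorescence 460/530 nm. Normalized to rosiglitazone 2 uM = 100%, DMSO = 0%.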

[5] = target: Peroxisome proliferator-activated receptor gamma (Homo sapiens) (UniProt P37231); assay: qHTS assay for small molecule antagonists of peroxisome proliferator-activated receptor gamma signaling (AID 588537; active = well fitted inhibition curve with a large enough effect in the signal ratio, with a control signal flat, not every such curve was filed as active; the % refers to the signal ratio; note: potency is the fitted concentration of half-maximal effect)
How it was run: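 Inhibitors of agonist-stimulated UAS-bla reporter activity were sought in HEK293 cells; rosiglitazone (50 nM) defined full signal and DMSO baseline. Curves fitted to Hill model gave IC50 and efficacy.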

[6] = target: Thyroid hormone receptor beta (Homo sapiens) (UniProt P10828); assay: qHTS assay for small molecule antagonists of thyroid hormone receptor beta signaling (AID 588547; active = well fitted inhibition curve with a large enough effect in the signal ratio, with a control signal flat, not every such curve was filed as active; the % refers to the signal ratio;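 note: cells stimulated with 0.4 nM T3 agonist during compound exposure; series mostly up to about 77 µM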); settings: TR-UAS-bla HEK293, beta-lactamase ratio, antagonist mode, 18 h
Chain of Thyroid hormone receptor beta (Homo sapiens) (P10828 whole entry, looked up): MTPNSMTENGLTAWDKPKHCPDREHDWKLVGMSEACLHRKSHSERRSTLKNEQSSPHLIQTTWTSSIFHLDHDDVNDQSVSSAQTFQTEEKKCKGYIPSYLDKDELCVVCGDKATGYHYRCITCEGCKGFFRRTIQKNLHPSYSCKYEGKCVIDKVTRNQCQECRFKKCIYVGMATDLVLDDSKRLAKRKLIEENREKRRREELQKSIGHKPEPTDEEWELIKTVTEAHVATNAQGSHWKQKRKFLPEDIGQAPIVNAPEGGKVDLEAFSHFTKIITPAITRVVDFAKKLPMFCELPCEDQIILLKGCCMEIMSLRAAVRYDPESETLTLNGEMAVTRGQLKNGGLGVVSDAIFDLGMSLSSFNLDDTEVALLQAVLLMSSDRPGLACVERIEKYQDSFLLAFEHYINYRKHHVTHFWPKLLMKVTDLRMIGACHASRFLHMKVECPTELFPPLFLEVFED
How it was run: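 Inhibition of T3-driven (0.4nM final) beta-lactamase reporter activity was measured over 0.59 nM to 92 uM compound after 18 h at 37 C. The cells were GripTite HEK293 TR-UAS-bla in charcoal/dextran-stripped serum, with CCF4 ratio read-out and IC50 from Hill fits.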

[7] = target: Glucocorticoid receptor (Homo sapiens) (UniProt P04150); assay: qHTS assay for small molecule antagonists of glucocorticoid receptor signaling (AID 588533; active = well fitted inhibition curve with a large enough effect in the signal ratio, with a control signal flat, not every such curve was filed as active; the % refers to the signal ratio;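 note: cells stimulated with 2 nM dexamethasone as agonist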)
How it was run: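 Antagonist-mode qHTS: compound titrations added to GRE-bla HeLa cells, then dexamethasone 2 nM final; 18 h, 37 C. CCF4 FRET fluorescence normalized to dexamethasone and DMSO; IC50 from Hill fit.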

[8] = target: Vitamin D3 receptor (Homo sapiens) (UniProt P11473); assay: qHTS assay for small molecule agonists of vitamin D receptor signaling (AID 588543; calls by dose curve)
Chain of Vitamin D3 receptor (Homo sapiens) (P11473 whole entry, looked up): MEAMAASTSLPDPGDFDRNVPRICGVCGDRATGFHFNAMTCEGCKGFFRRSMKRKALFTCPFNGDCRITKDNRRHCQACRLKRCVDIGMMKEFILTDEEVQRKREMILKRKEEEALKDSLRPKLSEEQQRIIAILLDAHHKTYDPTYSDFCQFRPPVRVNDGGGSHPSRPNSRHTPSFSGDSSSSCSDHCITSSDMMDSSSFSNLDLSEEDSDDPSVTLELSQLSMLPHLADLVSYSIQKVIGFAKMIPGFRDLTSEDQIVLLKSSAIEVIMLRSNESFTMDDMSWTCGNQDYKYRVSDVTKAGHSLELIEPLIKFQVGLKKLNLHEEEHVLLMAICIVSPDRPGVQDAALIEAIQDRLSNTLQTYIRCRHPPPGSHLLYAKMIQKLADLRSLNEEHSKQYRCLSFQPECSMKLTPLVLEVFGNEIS
How it was run: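 Reporter cells (HEK293T, VDR-UAS-bla) were seeded in medium with 2% charcoal-stripped serum and incubated 5 h, then compounds in concentration series were added for 16 h at 37 °C. Stimulation was scaled between DMSO basal and 50 nM 1α,25-dihydroxyvitamin D3.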

[9] = target: Thyroid hormone receptor beta (Homo sapiens) (UniProt P10828); assay: qHTS assay for small molecule agonists of thyroid hormone receptor beta signaling (AID 588545; calls by dose curve)
How it was run: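 Cells (2500/well) were seeded, incubated 4 hrs at 37 C, dosed with a compound series, incubated 18 hrs, loaded with CCF4 dye for 2 hrs at RT, then read for fluorescence. Data were scaled between DMSO (0%) and 10 nM T3 (100%).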

[10] = qHTS assay for small molecule agonists of the antioxidant response element (ARE) signaling pathway (AID 651741; active = well fitted activation curve with a large enough effect in the signal ratio; the % refers to the signal ratio; note: potency is the fitted concentration of half-maximal effect)
How it was run: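 Seeding 2,000 ARE-bla HepG2 cells per well preceded a 5 h incubation at 37 C/5% CO2 and a 16 h compound exposure at 37 C. Beta-lactamase reporter activity was then quantified by fluorescence after 2 h with LiveBLAzer B/G FRET substrate.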

[11] = target: Peroxisome proliferator-activated receptor alpha (Homo sapiens) (UniProt Q07869); assay: qHTS assay for small molecule agonists of the peroxisome proliferator-activated receptor alpha (PPARalpha) signaling pathway (AID 651778); settings: PathHunter PPARalpha complementation, chemiluminescence, 6 h; max response: stronger effect = higher value
Chain of Peroxisome proliferator-activated receptor alpha (Homo sapiens) (Q07869 whole entry, looked up): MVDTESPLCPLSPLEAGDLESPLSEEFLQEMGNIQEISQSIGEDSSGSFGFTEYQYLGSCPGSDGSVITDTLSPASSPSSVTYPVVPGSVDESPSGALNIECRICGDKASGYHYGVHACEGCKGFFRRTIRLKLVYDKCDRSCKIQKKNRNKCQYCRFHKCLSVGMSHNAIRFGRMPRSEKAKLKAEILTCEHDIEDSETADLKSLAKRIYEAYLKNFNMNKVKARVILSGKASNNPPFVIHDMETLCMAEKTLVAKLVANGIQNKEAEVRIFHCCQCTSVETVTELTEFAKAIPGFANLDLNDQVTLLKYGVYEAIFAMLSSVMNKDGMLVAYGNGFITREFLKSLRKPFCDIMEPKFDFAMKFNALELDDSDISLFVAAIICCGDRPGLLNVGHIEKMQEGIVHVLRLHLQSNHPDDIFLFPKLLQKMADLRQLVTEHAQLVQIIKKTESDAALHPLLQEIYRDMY
How it was run: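 Chemiluminescence from complemented enzyme reported PPARalpha activation in cells after 6 hr of compound treatment at 37 C. The detection reagent was incubated for 60 min at room temperature, and compounds were scored as agonists.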

[12] = qHTS assay for small molecule agonists of the antioxidant response element (ARE) signaling pathway measured by Nrf2-dependant transcriptional activity - cell viability counter screen (AID 720653; active = well fitted curve in the direction sought with a large enough effect in the repeat runs; an effect the other way counts as inactive or inconclusive; note: potency is the fitted concentration of half-maximal effect); settings: ARE-bla HepG2 viability, CellTiter-Glo ATP luminescence, 16 h; max response: stronger effect = lower value
How it was run: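 Cytotoxicity counter screen: intracellular ATP quantified by CellTiter-Glo luminescence in the same ARE-bla HepG2 plates, after 16 h compound exposure and a 2 h beta-lactamase substrate step.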

[13] = qHTS assay for cell viability of HEK293 cells (AID 743288); settings: ATP luminescence (CellTiter-Glo), 18 h; max response: stronger effect = lower value; note: nearly all actives have a fitted effect of over 50% in size
How it was run: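 HEK293 parental, 2,000 cells/well; ≥5 h pre-incubation 37 C; pintool compound addition; 18 h, 37 C; CellTiter-Glo 30 min RT; luminescence read.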

[14] = qHTS assay for cell viability of the p53RE-bla HCT-116 cell line (AID 743292); note: nearly all actives have a fitted effect of over 55% in size
How it was run: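 Viability of compound-treated p53RE-bla HCT-116 cells is taken from ATP-dependent luciferase luminescence. Treatment lasts 16 h at 37 C after a 5 h settling period; detection follows 30 min at room temperature.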

[15] = target: Nuclear receptor subfamily 1 group I member 2 (Rattus norvegicus) (UniProt Q9R1A7); assay: qHTS assay for small molecule activators of the rat pregnane X receptor (rPXR) signaling pathway (AID 651751; call rule not given here); settings: rPXR reporter cells, luciferase (One-Glo), 24 h
Chain of Nuclear receptor subfamily 1 group I member 2 (Rattus norvegicus) (Q9R1A7 whole entry, looked up): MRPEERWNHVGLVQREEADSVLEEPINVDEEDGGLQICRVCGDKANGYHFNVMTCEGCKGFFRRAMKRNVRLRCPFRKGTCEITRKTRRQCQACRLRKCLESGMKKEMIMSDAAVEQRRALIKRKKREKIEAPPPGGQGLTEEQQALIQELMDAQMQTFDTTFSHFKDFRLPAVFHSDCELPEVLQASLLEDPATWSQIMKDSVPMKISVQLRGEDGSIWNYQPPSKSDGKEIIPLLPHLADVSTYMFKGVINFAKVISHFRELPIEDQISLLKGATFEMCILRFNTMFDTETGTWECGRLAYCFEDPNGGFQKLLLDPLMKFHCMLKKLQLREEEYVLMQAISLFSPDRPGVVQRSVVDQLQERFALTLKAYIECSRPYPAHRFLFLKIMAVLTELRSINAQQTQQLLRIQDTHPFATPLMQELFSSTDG

[16] = qHTS assay for small molecule activators of the human pregnane X receptor (PXR) signaling pathway (AID 720659; call rule not given here)
[17] = target: Estrogen receptor (Homo sapiens) (UniProt P03372); assay: qHTS assay for small molecule agonists of estrogen receptor alpha signaling (AID 588514; calls by dose curve; note: nearly all actives have a fitted effect of over 70% in size)
Chain of Estrogen receptor (Homo sapiens) (P03372 whole entry, looked up): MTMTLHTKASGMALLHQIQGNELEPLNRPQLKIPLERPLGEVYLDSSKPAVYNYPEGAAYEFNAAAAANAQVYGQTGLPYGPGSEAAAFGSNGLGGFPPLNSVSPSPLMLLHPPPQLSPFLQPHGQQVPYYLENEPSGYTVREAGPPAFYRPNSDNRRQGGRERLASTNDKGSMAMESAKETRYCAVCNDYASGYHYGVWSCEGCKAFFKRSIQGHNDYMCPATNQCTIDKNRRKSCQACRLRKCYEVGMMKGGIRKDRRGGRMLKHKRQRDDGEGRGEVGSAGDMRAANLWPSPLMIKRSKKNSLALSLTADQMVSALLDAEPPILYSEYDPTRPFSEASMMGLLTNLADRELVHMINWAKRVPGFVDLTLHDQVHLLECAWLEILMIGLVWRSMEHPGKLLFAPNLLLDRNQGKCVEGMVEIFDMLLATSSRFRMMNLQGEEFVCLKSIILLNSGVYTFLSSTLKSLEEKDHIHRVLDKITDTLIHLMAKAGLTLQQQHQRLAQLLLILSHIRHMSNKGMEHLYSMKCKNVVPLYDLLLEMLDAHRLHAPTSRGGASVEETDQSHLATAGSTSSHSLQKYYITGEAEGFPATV
How it was run: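 Reporter-gene assay. […] controls beta-lactamase in HEK 293 GripTite cells; after 18 hrs with compound, CCF4 substrate is added for 2 hrs and fluorescence is read.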

[18] = qHTS assay for small molecule activators of the nuclear factor-kappa B (NF-kB) signaling pathway (AID 651749; active = well fitted activation curve with a large enough effect in the signal ratio; the % refers to the signal ratio; note: series mostly up to about 77 µM); settings: NF-kB-bla ME-180 cells, beta-lactamase FRET ratio, 16 h; activation: stronger effect = higher value
How it was run: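 Stably transfected ME-180 line; NF-kB response element upstream of beta-lactamase. Treatment: compound or DMSO, 16 hr. Detection: fluorescent FRET substrate.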

[19] = target: Cytochrome P450 2C9 (Homo sapiens) (UniProt P11712); assay: qHTS Assay for Inhibitors and Substrates of Cytochrome P450 2C9 (AID 883); note: nearly all actives have a fitted effect of over 60% in size; note: potency is the fitted concentration of half-maximal effect
Chain of Cytochrome P450 2C9 (Homo sapiens) (P11712 whole entry, looked up): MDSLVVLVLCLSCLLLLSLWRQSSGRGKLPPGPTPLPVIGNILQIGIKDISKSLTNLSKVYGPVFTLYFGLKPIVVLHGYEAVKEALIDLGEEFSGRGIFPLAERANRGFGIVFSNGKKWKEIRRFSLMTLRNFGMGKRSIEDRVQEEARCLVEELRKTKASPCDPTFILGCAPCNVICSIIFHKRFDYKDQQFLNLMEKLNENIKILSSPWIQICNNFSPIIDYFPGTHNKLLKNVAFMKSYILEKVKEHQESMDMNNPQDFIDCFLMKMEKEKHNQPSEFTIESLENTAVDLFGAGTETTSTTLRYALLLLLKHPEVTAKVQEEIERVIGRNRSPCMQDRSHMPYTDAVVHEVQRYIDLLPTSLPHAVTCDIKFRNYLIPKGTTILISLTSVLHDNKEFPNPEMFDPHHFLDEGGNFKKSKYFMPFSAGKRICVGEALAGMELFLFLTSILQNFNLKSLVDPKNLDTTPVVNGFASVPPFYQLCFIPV
How it was run: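 Inhibition of CYP2C9 is scored as loss of luminescence, with 57uM sulphaphenazole defining 100% inhibition. Substrate Luciferin-H is used at 100uM, equal to its KM; enzyme at 10nM in 25mM KPO4, 60 min at 37C with NADPH regeneration.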

[20] = target: Cytochrome P450 2C19 (Homo sapiens) (UniProt P33261); assay: qHTS Assay for Inhibitors and Substrates of Cytochrome P450 2C19 (AID 899); note: nearly all actives have a fitted effect of over 60% in size; note: potency is the fitted concentration of half-maximal effect
Chain of Cytochrome P450 2C19 (Homo sapiens) (P33261 whole entry, looked up): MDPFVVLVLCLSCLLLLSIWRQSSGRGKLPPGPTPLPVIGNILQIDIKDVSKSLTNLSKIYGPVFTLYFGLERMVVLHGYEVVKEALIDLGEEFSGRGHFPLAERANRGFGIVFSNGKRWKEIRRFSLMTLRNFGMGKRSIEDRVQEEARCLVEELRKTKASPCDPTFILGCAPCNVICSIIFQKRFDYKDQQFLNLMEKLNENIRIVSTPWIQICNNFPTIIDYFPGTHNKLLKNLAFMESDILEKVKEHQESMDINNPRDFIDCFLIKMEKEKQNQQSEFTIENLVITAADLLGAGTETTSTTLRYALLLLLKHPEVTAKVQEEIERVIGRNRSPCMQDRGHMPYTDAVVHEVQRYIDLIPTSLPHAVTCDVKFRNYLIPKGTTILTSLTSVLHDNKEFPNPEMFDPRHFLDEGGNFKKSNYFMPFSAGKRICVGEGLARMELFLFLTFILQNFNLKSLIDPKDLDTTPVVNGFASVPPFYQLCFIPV
How it was run: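 5nM enzyme + 10uM Luciferin-H EGE (=KM), 50mM KPO4; cpd pin-transferred, 10 min 37C; NADPH regen, 60 min 37C; stopped w/ luciferin detection reagent, 20 min; luminescence. Normalized to 57uM ketoconazole (AC100).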

C#CCN1CC(=O)N(COC(=O)[C@@H]2[C@@H](C=C(C)C)C2(C)C)C1=O
Potency [1]: inactive | activation [2]: 5.41% (inactive) | max response [3]: -9.7% | Potency [4]: inactive | Potency [5]: inactive | activity change % (negative = inhibition) [6]: 21.3% (inactive)

CC(C)=CC1C(C(=O)OCc2coc(Cc3ccccc3)c2)C1(C)C (configuration not stated)
Potency [1]: inactive | activation [2]: 3.82% (inactive) | Potency [7]: inactive | max response [3]: -29.1% | Potency [4]: inactive | outcome [8]: inactive | Potency [9]: inactive | Potency [10]: 61.1 µM (active) | max response [11]: -0.283% (inactive) | max response [12]: -23.8% (inactive) | max response [13]: 0.368% (inactive) | Potency [14]: inactive | max response [15]: 7.41% (inactive)

CC(C)N(C(=O)CCl)c1ccccc1
outcome [8]: inactive | Potency [9]: inactive | Potency [10]: 17.2 µM (active) | max response [11]: -1.12% (inactive) | Potency [12]: 39.8 µM (active) | Potency [14]: inactive | outcome [16]: inactive

O=C(NC(=O)c1c(F)cccc1F)Nc1ccc(Cl)cc1
Potency [17]: inactive | Potency [1]: inactive | max response [3]: -32.8% | Potency [5]: inactive | outcome [8]: inactive | Potency [9]: inactive | activity change % (negative = inhibition) [6]: -1.34% (inactive) | activation [18]: 0.393% (inactive) | max response [11]: -1.48% (inactive) | max response [12]: -7.3% (inactive) | max response [13]: -0.376% (inactive) | Potency [14]: inactive | max response [15]: 11% (inactive) | outcome [16]: inactive

CSc1nc(NC(C)C)nc(NC(C)C)n1
Potency [17]: inactive | Potency [4]: inactive

O=C1C=C2C(=CCOC2O)O1 (configuration not stated)
Potency [17]: inactive | activation [2]: -4.19% (inactive) | Potency [5]: 20 µM (active) | activation [18]: 2.18% (inactive) | max response [15]: -14.8% (inactive) | outcome [16]: inactive

CCCCN(CC)c1c([N+](=O)[O-])cc(C(F)(F)F)cc1[N+](=O)[O-]
Potency [7]: inactive | max response [3]: 41.5% | Potency [5]: inactive | Potency [10]: inactive | activation [18]: -1.55% (inactive) | Potency [14]: inactive | max response [15]: 3.44% (inactive)

CCCc1cc2c(n1Cc1cccc(Cl)c1)C(C)C1CN(C(=O)c3ccccc3)C(C)(C(=O)OC)C21 (configuration not stated)
Potency [19]: 5.01 µM (active)

COc1cc2c(cc1OC)[C@]13CCN4CC5=CCO[C@@H]6CC(=O)N2[C@@H]1[C@H]6[C@@H]5C[C@H]43
Potency [19]: inactive | Potency [20]: inactive

C[C@@H]1O[C@H](O[C@H]2C[C@@H](O)[C@]3(CO)[C@H]4[C@H](O)C[C@]5(C)[C@@H](C6=CC(=O)OC6)CC[C@@]5(O)[C@H]4CC[C@]3(O)C2)[C@@H](O)[C@H](O)[C@H]1O
Potency [20]: inactive

CCN1C[C@@]2(COC)[C@H](O)C[C@H](OC)[C@@]34[C@@H]5C[C@@]6(O)[C@H](OC(=O)c7ccccc7)[C@H]5[C@@](OC(C)=O)([C@H]([C@@H](OC)[C@H]23)[C@H]14)[C@H](O)[C@@H]6OC
Potency [19]: inactive | Potency [20]: inactive

COc1ccc2c(c1OC)C(=O)O[C@@H]2[C@H]1c2cc3c(cc2CCN1C)OCO3
Potency [20]: 3.16 µM (active)
